This is an account of results in PubChem BioAssay (Tox21).

Molecules are shown by their SMILES. Results filed as inconclusive are left out. The source made the active and inactive calls. Calls follow the shape of the dose curve; as a rule, active = well fitted cell-killing curve with a large enough effect in the repeat runs; inconclusive = weak or mixed curves; inactive = flat fitted curve, though single readings scatter.
% is scaled to controls: 0 for no effect and ±100 for the full control effect.

A short description of this assay: qHTS assay to identify small molecule antagonists of the TGF-beta/Smad signaling pathway - cell viability counter screen (AID 1346824). Also: nearly all actives have a fitted effect of over 50% in size. To be noted: SBE-bla HEK293T viability, CellTiter-Glo luminescence; series mostly up to 76.8 µM; viability change, negative = cytotoxic: at the top concentration. A digest of the protocol:
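SBE-bla HEK 293T cells were plated overnight at 37 C, then given compounds in DMSO plus TGF-beta1 (added as 0.25 ng/mL solution) for 5 hr. After the bla read, CellTiter-Glo was added to the same wells and luminescence read after 30 min at room temperature.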
(In general: Quantitative high-throughput screening tests each substance at several concentrations.)
On to `Cc1ccccc1N=C(N)N=C(N)N`, for which the “viability change, negative = cytotoxic” value is -4.74% (inactive).

In the case of `FB(F)F`, the “viability change, negative = cytotoxic” value was 1.37% (inactive).

For `CCCC(=O)O[C@]1(C(=O)CC)CC[C@H]2[C@@H]3CCC4=CC(=O)CC[C@]4(C)[C@H]3[C@@H](O)C[C@@]21C`, the “viability change, negative = cytotoxic” value is 5.78% [at 35.3 µM] (inactive).

Consider `CCO[Si](OCC)(OCC)c1ccccc1`, for which the “viability change, negative = cytotoxic” value is 3.86% (inactive).

Turning to `Cc1cccc(C)c1NC(=O)CC12CCCN1CCC2`, the “viability change, negative = cytotoxic” value is 1.13% [at 35.3 µM] (inactive).

`O=S(=O)(O)c1cc(O)c(O)c(S(=O)(=O)O)c1`: the “viability change, negative = cytotoxic” value was 1.43% (inactive).

For `CC(C)C1CCC(O)CC1` (centres undefined), the “viability change, negative = cytotoxic” value is -0.0345% (inactive).

With `CC1=NN(c2cc(S(=O)(=O)O)ccc2Cl)C(=O)C1N=Nc1ccccc1` (centres undefined), the “viability change, negative = cytotoxic” value is -6.85% (inactive).

Consider `CC12CCC(C(=O)C1=O)C2(C)C` (centres undefined), for which the “viability change, negative = cytotoxic” value was -1.55% (inactive).

Turning to `C=CN1CCCCCC1=O`, the “viability change, negative = cytotoxic” value was 12.6% (inactive).

As for `CCCCCCCCCCCCCCCCCCO`, the “viability change, negative = cytotoxic” value is 11.1% [at 35.3 µM] (inactive).

On to `CC(C)C(=O)OC(=O)C(C)C`, for which the “viability change, negative = cytotoxic” value was 24.9% (inactive).

Turning to `[O-][n+]1cccc(CO)c1`, the “viability change, negative = cytotoxic” value is -1.44% [at 35.3 µM] (inactive).

`CCCCCC(=O)OCCc1ccccc1`: the “viability change, negative = cytotoxic” value was -2.49% (inactive).

With `CC(=O)NC(=O)c1ccccc1O`, the “viability change, negative = cytotoxic” value was -8.01% [at 35.3 µM] (inactive).

As for `COc1cc(C(=O)OC(COCCC(C)C)CN2CCOCC2)cc(OC)c1OC` (centres undefined), the “viability change, negative = cytotoxic” value is -6.23% [at 35.3 µM] (inactive).

Consider `CO[Si](C)(OC)c1ccccc1`, for which the “viability change, negative = cytotoxic” value is -0.413% (inactive).

As for `C=COC(=O)C(C)(CC)CCC(C)C` (centres undefined), the “viability change, negative = cytotoxic” value was 6.83% (inactive).

With `C=C[Si](OC(C)=O)(OC(C)=O)OC(C)=O`, the “viability change, negative = cytotoxic” value is 1.59% (inactive).

For `COc1c(N2CCNC(C)C2)c(F)cc2c(=O)c(C(=O)O)cn(C3CC3)c12` (centres undefined), the “viability change, negative = cytotoxic” value was 0.472% [at 35.3 µM] (inactive).

As to `CC1(C)OC[C@@H](COC(=O)CCc2ccc(OC[C@@H](O)CNCCNC(=O)N3CCOCC3)cc2)O1`, the “viability change, negative = cytotoxic” value is -0.601% [at 35.3 µM] (inactive).

Consider `C=CC(C)(CCC=C(C)C)OC(=O)CC` (centres undefined), for which the “viability change, negative = cytotoxic” value is -2.55% (inactive).

As to `c1ccc(Cc2ccccc2)cc1`, the “viability change, negative = cytotoxic” value is -7.75% (inactive).

In the case of `CC(C)(C#N)Nc1nc(Cl)nc(NC2CC2)n1`, the “viability change, negative = cytotoxic” value is -7.32% (inactive).
